# Source: PubChem BioAssay
# FMDV antiviral: High Throughput Screening for Foot and Mouth Disease Virus Antivirals; FMDV antiviral cell-based qHTS; Potency, µM (series often up to 57.9 µM), inactives show at the top dose activity change, negative = inhibition, most hits filed as inhibitors; 410,000 tested, 1.2% active; AID 1159524, 2015; calls by dose curve; tested in HEK293T cells; further: read-out not given here; potency means the concentration at half of the fitted maximal effect; nearly all actives have a fitted effect of over 45% in size
# RE007 growth inh: qHTS Assay for Inhibitors of the HIV-1 protein Vpr. AID 651644, 2012. S. pombe RE007 Vpr strain, BacTiter-Glo ATP luminescence, 24 h. 360,000 tested, 0.21% active. Potency, µM (titrated, usually from 92.2 µM), for inactives: top-dose activity change, negative = less growth, most hits filed as inhibitors; active means well fitted falling curve with a large enough effect; inconclusive means small, poorly fitted or top-dose-only effect; inactive means no such curve, though single readings can be large or run the other way; further: potency means the concentration at half of the fitted maximal effect; nearly all actives have a fitted effect of over 50% in size
#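 Fission yeast strain RE007, carrying one chromosomally integrated HIV-1 vpr copy, was seeded at OD 0.01 in PMG+AL medium with 23 nL pinned compound. After 24 h at 30 °C and 99% humidity, viability was read by BacTiter-Glo luminescence.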
# FBPA Giardia inh: qHTS Assay for Inhibitors of Fructose-1,6-bisphosphate Aldolase from Giardia Lamblia. A8B2U2. purified Giardia FBPA. Potency, µM (titrated, usually from 59.6 µM), inactives show top-dose activity, negative = inhibition, hits mostly inhibitors. 290,000 tested, 0.71% active; further: potency means the concentration at half of the fitted maximal effect; nearly all actives have a fitted effect of over 55% in size
# Target sequence (A8B2U2 whole entry, looked up): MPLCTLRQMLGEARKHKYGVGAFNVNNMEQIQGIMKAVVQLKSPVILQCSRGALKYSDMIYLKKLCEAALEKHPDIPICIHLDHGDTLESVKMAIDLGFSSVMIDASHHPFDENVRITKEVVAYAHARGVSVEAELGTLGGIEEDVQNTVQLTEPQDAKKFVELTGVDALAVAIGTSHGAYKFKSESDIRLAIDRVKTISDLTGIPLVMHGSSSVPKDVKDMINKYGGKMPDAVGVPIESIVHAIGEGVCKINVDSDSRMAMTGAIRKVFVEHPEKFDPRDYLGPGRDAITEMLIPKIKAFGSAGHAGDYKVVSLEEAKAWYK
#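 40 nM FBPA preincubated 10 min at RT with compound (up to 57.5 uM final), then substrate plus GAPDH/TPI/NAD/arsenate coupling and diaphorase/resazurin added. Fluorescence read after 20 min at RT, 525/598 nm.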
# HCMV antiviral: qHTS Assay for inhibitors of the human cytomegalovirus (HCMV); HFF cells, HCMV-luciferase reporter, 72 h; hits give low values; activity change, negative = inhibition, % at 57.5 µM; 410,000 tested, 4.5% active; AID 1259415, 2018; in the data active means activity change below about -60%; inconclusive means no clear call, values can overlap the other calls; inactive means above about -39%
#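 Two compound doses tested in HFFs infected with HCMV-luciferase, MOI 1 PFU/cell, 72 h at 37C. Lysate luminescence read with OneGlo; data normalized against buffer-only and 10uM Salinomycin inhibitor controls.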
# Sm TGR inh: qHTS Assay for the Inhibitors of Schistosoma Mansoni Peroxiredoxins. 360,000 tested, 3% active. purified TGR, DTNB reduction, TNB absorbance 405 nm. Schistosoma mansoni thioredoxin glutathione reductase (TGR), Q962Y6. Potency, µM (top dose mostly 114 µM), without a hit: top-dose activity change, negative = inhibition, actives largely listed as inhibitors; further: potency means the concentration at half of the fitted maximal effect; nearly all actives have a fitted effect of over 60% in size
#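 Kinetic colorimetric format: TGR-catalysed, NADPH-driven DTNB reduction monitored via TNB absorbance. Enzyme dispensed at 20 nM; compound exposure 15 min at room temperature before reaction start.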
# Tb PYK inh: qHTS of Trypanosoma Brucei Inhibitors. 410,000 tested, 0.12% active. TbPYK enzyme, Kinase-Glo Plus ATP luminescence, 45 min. Potency, µM (series often up to 76.8 µM), for the others: top-dose activity, negative = inhibition, hits mostly inhibitors; further: potency means the concentration at half of the fitted maximal effect; nearly all actives have a fitted effect of over 50% in size
#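 TbPYK + substrate in 50 mM TEA pH 7.2, 100 mM KCl, 10 mM MgCl2, 0.05% BSA, 0.01% Tween-20; cpd pinned; ADP 130 uM final; 45 min RT; Kinase-Glo Plus 10 min; luminescence endpoint.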
# Active calls of the source: *; ? = inconclusive; nt = no result shown; + = active, no number; ! = not active in a repeat; [ ] = another dose, or the depositor's remark. Rows were chosen to be rich in hits. Some 7.7% of all compounds tested hit in one or more screens of this group. Unless noted, the call rests on the fitted dose curve; in most records, active means well fitted curve in the direction sought with a large enough effect; inconclusive means small, poorly fitted or top-dose-only effect, or another doubt; inactive means no such curve, though single readings can be large; an effect the other way counts as inactive or inconclusive. On the % scale 0 is the no-effect control and ±100 the full control effect.
SMILES,FMDV antiviral,RE007 growth inh,FBPA Giardia inh,HCMV antiviral,Sm TGR inh,Tb PYK inh
COc1cccc2sc(NN)nc12,33%,0%,-29%,29,14%,-16%
COc1ccc(-c2nsc(SCC(=O)NCC3CCCO3)n2)cc1 (configuration not stated),-7%,-4%,-4%,-77*,-4%,-10%
Cn1c(=O)cc(SCC(=O)NCCc2ccc(Cl)cc2)c2cc(Cl)ccc21,-17%,nt,nt,12,-5%,-1%
COc1ccc(Cl)cc1NC(=O)c1nnn(CC(=O)Nc2ccc(OC)c(OC)c2)c1N,-1%,-4%,6%,-34,6%,4%
CCC(=O)NCc1ccc2[nH]c(C)cc2c1,7%,5%,?,75,28µM*,2%
Cc1cc(NC(=S)NC(=O)C2CC2)ccc1Br,52%,?,5%,76,?,2%
COc1cc(CNc2ccc(O)cc2)cc(Br)c1OCc1ccccc1F,?,-12%,16µM*,nt,-32%,?
CC(=O)Oc1ccc(C(=O)Nc2ccccc2NC(=O)c2ccc(OC(C)=O)cc2)cc1,-22%,-4%,6%,-8,-17%,0%
CN(C)CCC(=O)N1C/C(=C/c2ccccc2)C(=O)/C(=C\c2ccccc2)C1,8.9µM*,-6%,nt,-98*,nt,-14%
O=C(c1ccc2c(c1)N(Cc1ccccc1F)C(=O)c1ccccc1S2=O)N1CCC(Cc2ccccc2)CC1 (configuration not stated),?,nt,nt,-35,-1%,-1%
CC(=O)c1ccc(NC(=O)c2ccc(-c3nc(CSc4ccccc4)c(C)o3)cc2)cc1,?,nt,nt,-76*,?,0%
Cc1ccc(OC(=O)N(C)C[C@H]2OCc3cn(nn3)CCCC(=O)N([C@@H](C)CO)C[C@@H]2C)cc1,nt,nt,nt,4,nt,nt
Cn1nnnc1SCC(=O)NCc1ccco1,5%,14%,5%,38,-14%,0%
O=C(Cn1c(=O)n(Cc2ccco2)c(=O)c2sc3ccccc3c21)Nc1ccc(F)cc1F,-23%,nt,nt,-74*,6%,-14%
O=C(NC(=S)NCCc1ccccc1)c1cccc(Cl)c1,41%,-18%,nt,-19,40µM*,-10%
Cc1cc(C)c2cc(CN(Cc3ccco3)C(=S)NCC3CCCO3)c(=O)[nH]c2c1 (configuration not stated),-8%,-9%,-8%,-3,25µM*,0%
COc1ccc(-c2cn(-c3ccc(C)cc3)c(S(=O)(=O)CC(=O)Nc3ccccc3)n2)cc1,73%,nt,nt,12,-15%,-3%
CCN(Cc1ccccc1)C(=O)c1cc2ccc3cccnc3c2[nH]1,-15%,nt,nt,-35,6%,-10%
Cc1ccc(N=Nc2ccc(O)c3ncccc23)cc1,-19%,1%,-20%,-96*,1%,-13%
OCc1ccccc1SSc1ccccc1CO,-25%,-10%,nt,-98*,nt,?
CC(C)[C@H](NC(=O)c1ccccc1)C(=O)Nc1cccc(S(=O)(=O)N2CCOCC2)c1,8%,-2%,nt,+,-13%,-3%
COc1ccccc1N1CCN(C(=O)C2CCCN(S(=O)(=O)c3ccc4c(c3)oc(=O)n4C)C2)CC1 (configuration not stated),25µM*,-20%,1%,-60*!,-3%,-3%
O=C(NC(=S)Nc1ccc(N2CCOCC2)cc1)c1cncc(Br)c1,-17%,-4%,?,-32,13µM*,-11%
Cc1nc(Nc2ccc3c(c2)OCO3)c2oc3ccccc3c2n1,23%,0%,-13%,14,-6%,3%
CCOc1cc(CN2CCN(S(=O)(=O)c3ccc(C)cc3)CC2)ccc1OC,-22%,nt,nt,-24,0%,-3%
SMILES,FMDV antiviral,RE007 growth inh,FBPA Giardia inh,HCMV antiviral,Sm TGR inh,Tb PYK inh
Cc1ccc(-c2ccc(CCC(=O)O)n2-c2cccc(O)c2)cc1,47%,1%,13%,36,14µM*,-10%
CC(C)CC(=O)NN(C)c1nc(-c2ccccc2)nnc1C(F)(F)F,-5%,4%,1%,-9,-12%,0%
Cc1cc(C)nc(N2CCC(C(=O)NCc3ccco3)CC2)n1,-13%,-12%,0%,-17,-2%,-3%
O=C(Nc1ccc2nn(-c3ccc(Cl)cc3)nc2c1)c1cc2ccccc2o1,5%,nt,nt,-4,2%,3%
Cc1ccccc1NS(=O)(=O)c1ccc(S(=O)(=O)N2CCCC2)cc1,?,7%,nt,-13,nt,0%
CCn1c(N2CCN(CC(=O)c3ccc(OC)cc3)CC2)nc2ccccc21,-10%,-15%,0%,nt,-36%,-2%
CN(C)S(=O)(=O)c1ccc(-c2csc(N/N=C/c3ccc(O)cc3)n2)cc1,14µM*,-9%,-15%,?,-19%,-9%
O=C1OC(c2ccc(F)cc2)=C/C1=C\c1ccc([N+](=O)[O-])o1,nt,nt,-11%,nt,4µM*,nt
Cc1ccc(N2CC(NC(=O)CCc3ccccc3)CC2=O)cc1C (configuration not stated),6%,nt,nt,-30,0%,7%
C=CCOC(=O)N[C@H](/C(C(=O)OC)=C(\C)NCc1ccccc1)c1ccc2c(c1)OCO2,nt,nt,0%,nt,nt,nt
Cc1ccc(-n2c(SCC(=O)N3CC(=O)Nc4ccccc43)nc3ccccc3c2=O)cc1,-29%,13%,-11%,-68*,-3%,-7%
O=S(=O)(Nc1cccc2cccnc12)c1ccc(S(=O)(=O)N2CCCC2)cc1,nt,0%,?,-86*,1%,0%
COc1ccc(N2CCN(c3ncnc4c3nc3n4CCCCC3)CC2)cc1,11µM*,nt,nt,-27,-12%,-5%
N#Cc1c(C(F)(F)F)cc(-c2cccs2)nc1SCC(=O)Nc1ccccc1F,-8%,nt,nt,-31,-13%,-10%
Oc1ccccc1N=Nc1nc(-c2ccccc2)c(-c2ccccc2)[nH]1,28µM*,13%,?,-107*,-17%,2%
COc1ccc(CC(=O)Nc2cccc(S(=O)(=O)N3CCCCCC3)c2)cc1OC,?,8%,0%,-83*,-3%,-3%
Cc1n[nH]c(C)c1CCc1nc2c3ccccc3nc(SCC(=O)Nc3ccccc3F)n2n1,-12%,-4%,2%,-73*,-8%,4%
COc1cccc(C2c3cccn3-c3ccccc3N2C=NC(C)(C)C)c1 (configuration not stated),nt,nt,nt,22,nt,nt
Cc1ccc2nsnc2c1NC(=O)CCl,-14%,3%,1%,-24,45µM*,-5%
O=S(=O)(c1ccccc1)c1nc(Nc2cccc(O)c2)sc1Cl,0%,8%,0%[12.9 µM],-67*,?,-14%
COCc1c(C(=O)NCC2CCCN(C)C2)cnn1-c1ncc2c(n1)-c1ccccc1CCC2 (configuration not stated),6%,nt,nt,nt,nt,nt
Cc1ccc(CN2CCNC(=O)C2CC(=O)N(C)C2CCCCC2)cc1 (configuration not stated),1%,2%,nt,-1,45µM*,-2%
COc1ccc(C2CC(c3c(O)n(CCc4ccccc4)c(=O)[nH]c3=O)=NN2)cc1OC (configuration not stated),0%,2%,?,-18,8%,-10%
